Values joined by “and” are separate entries in the source; they are usually repeats but may differ in a detail not shown here. Equal values may be shown once. Records with an inconclusive call do not appear. A structure can be active in one record and inactive in another. Active and inactive are the calls of the source. How the source made its calls: active means hit-call score of the fitted dose curve at least 0.9, where 1 is the maximum; inconclusive means response in the unintended direction; inactive means score below 0.9.
What was measured:
[1] = TOX21_p53_BLA_p2_viability: Viability Assessment in the Tox21 HCT-116 p53 Agonism Beta-lactamase Assay, Phase 2 (AID 2283591);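 further: compound exposure lasted 16 h at 37 °C; actives lower the ATP signal meaning cytotoxicity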
Summary of the method: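 HCT-116 p53-bla cells (4000/well) rested 5 h at 37C, then received compounds in DMSO (217-fold dilution) for 16 h at 37C, 5% CO2. After the CCF4 read, CellTiter-Glo was added; ATP luminescence was read after 30 min at room temperature.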

[2] = target: Cellular tumor antigen p53 (Homo sapiens) (UniProt P04637); test: TOX21_p53_BLA_p2_ratio: Tox21 HCT-116 p53 Agonism Beta-lactamase Assay, Ratio, Phase 2 (AID 2283592)
Summary of the method: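 In this cell-based reporter format, HCT116 cells were dosed with chemicals delivered from DMSO by 217-fold dilution and incubated 16 h at 37C. Emission at 460 and 530 nm after 2 h CCF4-AM loading provided the ratio, fitted upward versus DMSO.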

[3] = TOX21_p53_BLA_p3_viability: Viability Assessment in the Tox21 HCT-116 p53 Agonism Beta-lactamase Assay, Phase 3 (AID 2283593);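 further: cells exposed to compound for 16 h before reading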
Summary of the method: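 HCT-116 cells (4000/well) rested 5 h at 37C, then got DMSO compounds by pin tool (217-fold dilution) for 16 h at 37C, 5% CO2. After the bla read, CellTiter-Glo was added and luminescence read at 30 min, room temperature.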

[4] = target: Cellular tumor antigen p53 (Homo sapiens) (UniProt P04637); test: TOX21_p53_BLA_p3_ratio: Tox21 HCT-116 p53 Agonism Beta-lactamase Assay, Ratio, Phase 3 (AID 2283596)
Summary of the method: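 HCT116 p53-bla cells (4000/well) given compound in DMSO (217-fold dilution) after 5 h, incubated 16 h at 37C. CCF4-AM substrate 2 h at room temperature; 460/530 nm emission ratio, gain fitted against DMSO.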

[5] = TOX21_p53_BLA_p4_viability: Viability Assessment in the Tox21 HCT-116 p53 Agonism Beta-lactamase Assay, Phase 4 (AID 2283597);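 further: hits lower the luminescence signal meaning cytotoxicity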
Summary of the method: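 We seeded HCT116 p53 reporter cells at 4000/well and waited 5 h. We then added compounds in DMSO at a 217-fold dilution and incubated for 16 h. Viability was read as CellTiter-Glo luminescence after 30 min at RT.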

[6] = target: Cellular tumor antigen p53 (Homo sapiens) (UniProt P04637); test: TOX21_p53_BLA_p5_ratio: Tox21 HCT-116 p53 Agonism Beta-lactamase Assay, Ratio, Phase 5 (AID 2283599)
Summary of the method: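 HCT-116 cells carrying a p53-inducible beta-lactamase reporter were seeded at 4000 cells/well and dosed after 5 h with compound in DMSO (217-fold dilution). After 16 h at 37C, CCF4-AM substrate was added for 2 h, and the 460/530 nm emission ratio was scored as gain-of-signal versus DMSO.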

[7] = TOX21_p53_BLA_p5_viability: Viability Assessment in the Tox21 HCT-116 p53 Agonism Beta-lactamase Assay, Phase 5 (AID 2283600)
Summary of the method: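 Compounds, pinned from DMSO at 217-fold dilution, were left on the cells for 16 h. The viability endpoint was ATP content measured by CellTiter-Glo luminescence, where falling signal reflects cytotoxicity.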

[8] = target: Cellular tumor antigen p53 (Homo sapiens) (UniProt P04637); test: TOX21_p53_BLA_p4_ratio: Tox21 HCT-116 p53 Agonism Beta-lactamase Assay, Ratio, Phase 4 (AID 2283601)
Summary of the method: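 HCT116 cells carrying an inducible beta-lactamase reporter were plated at 4000 cells/well, rested 5 h, then exposed to compounds in DMSO (217-fold dilution) for 16 h at 37C. CCF4-AM substrate was loaded 2 h at room temperature; 460/530 nm emission ratio scored gain-of-signal versus DMSO.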

[9] = target: mouse Estrogen Receptor alpha (Era), Esr1 (gene 13982) (UniProt P19785); test: NVS_NR_mERa: NovaScreen (NVS) Nuclear Receptor Binding Assay for mouse Estrogen Receptor alpha (Era) (AID 2283378);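 further: hit means loss of bound radioligand signal relative to DMSO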
Summary of the method: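 Filter scintillation counts of bound radioligand, measured 18 h post-dose, gave the readout; decreased signal relative to DMSO controls indicated displacement from mouse Era. Primary screen ran in duplicate at 25 uM; active chemicals were retested across concentrations.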

[10] = target: Norway rat Vesicular Monoamine Transporter (VMAT2), neurotransmitter transporter, Slc18a2 (gene 25549) (UniProt Q01827); test: NVS_TR_rVMAT2: NovaScreen (NVS) Transporter Assay for Norway rat Vesicular Monoamine Transporter (VMAT2), neurotransmitter transporter (AID 2283376);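 further: actives lower the bound radioligand signal below the DMSO level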
Summary of the method: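 Rat forebrain tissue preparation used in a cell-free radioligand binding format; displacement read by filter-based scintillation counting 1 hour after dosing. Primary screen in duplicate at 25 uM, actives then run in concentration series; loss of signal versus DMSO baseline.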

Measured: AC50

Norway rat Vesicular Monoamine Transporter (VMAT2), neurotransmitter transporter, Slc18a2 (gene 25549), sequence (Q01827 whole entry, looked up): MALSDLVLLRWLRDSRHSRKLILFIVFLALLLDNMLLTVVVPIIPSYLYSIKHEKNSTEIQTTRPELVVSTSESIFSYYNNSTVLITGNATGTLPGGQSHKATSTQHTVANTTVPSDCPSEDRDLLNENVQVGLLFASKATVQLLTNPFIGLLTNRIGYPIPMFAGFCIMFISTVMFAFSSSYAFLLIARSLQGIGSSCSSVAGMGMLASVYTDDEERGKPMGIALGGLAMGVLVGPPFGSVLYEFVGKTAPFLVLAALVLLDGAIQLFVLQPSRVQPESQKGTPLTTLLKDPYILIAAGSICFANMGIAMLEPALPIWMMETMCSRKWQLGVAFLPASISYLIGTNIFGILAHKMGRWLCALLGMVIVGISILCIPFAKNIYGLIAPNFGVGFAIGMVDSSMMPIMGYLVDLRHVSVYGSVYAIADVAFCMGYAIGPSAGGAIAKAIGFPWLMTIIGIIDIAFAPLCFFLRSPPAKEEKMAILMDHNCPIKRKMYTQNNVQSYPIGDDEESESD
Cellular tumor antigen p53 (Homo sapiens), sequence (P04637 whole entry, looked up): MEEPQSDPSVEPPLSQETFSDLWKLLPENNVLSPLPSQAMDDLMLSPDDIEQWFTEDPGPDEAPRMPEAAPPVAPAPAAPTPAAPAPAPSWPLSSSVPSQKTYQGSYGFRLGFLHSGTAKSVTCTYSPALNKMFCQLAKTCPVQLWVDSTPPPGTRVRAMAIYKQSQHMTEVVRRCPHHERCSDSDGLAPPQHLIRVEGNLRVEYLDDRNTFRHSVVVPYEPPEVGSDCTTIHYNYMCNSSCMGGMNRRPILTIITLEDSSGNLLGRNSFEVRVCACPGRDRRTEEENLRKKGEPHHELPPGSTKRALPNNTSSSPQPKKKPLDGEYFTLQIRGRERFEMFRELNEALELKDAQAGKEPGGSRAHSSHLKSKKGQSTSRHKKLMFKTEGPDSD
mouse Estrogen Receptor alpha (Era), Esr1 (gene 13982), sequence (P19785 whole entry, looked up): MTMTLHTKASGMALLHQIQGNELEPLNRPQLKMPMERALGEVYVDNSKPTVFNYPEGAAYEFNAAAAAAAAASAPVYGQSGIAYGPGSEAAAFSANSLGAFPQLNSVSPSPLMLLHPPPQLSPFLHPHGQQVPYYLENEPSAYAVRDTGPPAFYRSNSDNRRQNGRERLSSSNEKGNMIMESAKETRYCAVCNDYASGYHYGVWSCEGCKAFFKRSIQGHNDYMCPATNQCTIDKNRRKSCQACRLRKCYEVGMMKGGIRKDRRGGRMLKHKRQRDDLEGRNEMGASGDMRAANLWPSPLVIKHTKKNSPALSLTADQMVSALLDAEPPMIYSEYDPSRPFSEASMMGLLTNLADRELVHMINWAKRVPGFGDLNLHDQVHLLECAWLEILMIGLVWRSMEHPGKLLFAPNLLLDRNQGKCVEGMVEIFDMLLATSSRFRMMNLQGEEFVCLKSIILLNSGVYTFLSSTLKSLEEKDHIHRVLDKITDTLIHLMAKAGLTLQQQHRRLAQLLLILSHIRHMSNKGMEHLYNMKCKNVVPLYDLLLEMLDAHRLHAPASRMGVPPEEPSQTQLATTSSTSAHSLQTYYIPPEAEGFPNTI

O=C(O)/C=C\C(=O)O
not listed: [9] | [10]
inactive: all other assays above

N#CC(C#N)=NNc1cccc(Cl)c1
active: [1] 20.8 µM | [2] 2.66 µM | [4] 1.24 µM | [5] 6.28 µM | [6] 26.7 µM | [7] 46.1 µM | [8] 13.8 µM
inactive: [9] | [3]

CCOC(=S)S
inactive: [1] | [2] | [3] | [4] | [5] | [6] | [7] | [8]
active: [4] 86.6 µM

CCCCON=O
inactive: [1] | [2]

CCCCCCCCCCCCCCCC(=O)OC/C=C(C)/C=C/C=C(C)/C=C/C1=C(C)CCCC1(C)C
inactive: [10]

Nc1ccc([As](=O)(O)O)cc1
inactive: [1] | [2] | [4] | [5] | [6] | [7] | [8]
active: [2] 35.1 µM | [8] 42.1 µM

c1ccc(-c2nc3ccccc3[nH]2)cc1
active: [10] 6.56 µM

C[C@@H]1CC[C@H]2[C@@H](C)C(=O)O[C@@H]3O[C@@]4(C)CC[C@@H]1[C@]32OO4
not listed: [9] | [10]
inactive: all other assays above

N#CCBr
inactive: [1] | [2] | [3] | [4]

BrC(Br)C(Br)(Br)Br
not listed: [9] | [10]
inactive: all other assays above

CN1CCN=C(c2ccccc2)c2cc(Cl)ccc21
inactive: [1] | [3] | [4] | [5]
active: [2] 0.000141 µM | [6] 0.000104 µM | [7] 0.000386 µM | [8] 2.67e-05 µM

C#CCN1CC(=O)N(COC(=O)C2C(C=C(C)C)C2(C)C)C1=O (stereo unspecified)
inactive: [1] | [2] | [3] | [4] | [5]

CCC1(CC)C(=O)NC(=O)N(C)C1=O
inactive: [1] | [2] | [3] | [4] | [5]

CCCC(=O)OC(C(Cl)(Cl)Cl)P(=O)(OC)OC (stereo unspecified)
not listed: [9] | [10]
inactive: all other assays above

OCC(Cl)CCl (stereo unspecified)
not listed: [8] | [9] | [10]
inactive: all other assays above

CCCCCCCCCCCCCC[P+](CCCCCC)(CCCCCC)CCCCCC
active: [1] 33.6 µM and 20.1 µM | [2] 59.6 µM and 51.8 µM | [3] 46.3 µM and 28.9 µM | [4] 67.4 µM and 50.1 µM and 7.15 µM | [5] 34.3 µM and 20.3 µM | [6] 59.5 µM and 58.6 µM | [7] 32.3 µM and 26.6 µM | [8] 66 µM and 48.6 µM
inactive: [1] | [2] | [5] | [6]

O=C(N/N=C/c1ccc([N+](=O)[O-])o1)c1cc([N+](=O)[O-])cc([N+](=O)[O-])c1O
active: [5] 23 µM
not listed: [9] | [10]
inactive: all other assays above

ClC(Cl)(Cl)Br
not listed: [9] | [10]
inactive: all other assays above

O=[N+]([O-])c1ccccc1CCl
not listed: [9] | [10]
inactive: all other assays above

CCC1(c2cnc[nH]2)Cc2ccccc2C1
not listed: [9] | [10]
inactive: all other assays above

CC1CCC(C(C)C)C(OC(=O)c2ccccc2N)C1 (stereo unspecified)
active: [1] 45.5 µM and 38.5 µM | [2] 76.3 µM | [3] 23 µM | [5] 45.5 µM and 34.7 µM | [6] 42.8 µM | [7] 31.7 µM
inactive: [2] | [4] | [7] | [8]

CC(C)[C@@]1(NC(=O)[C@@H]2C[C@@H]3c4cccc5[nH]cc(c45)C[C@H]3N(C)C2)O[C@@]2(O)[C@@H]3CCCN3C(=O)[C@H](Cc3ccccc3)N2C1=O
active: [5] 33.9 µM
inactive: [1] | [2] | [3] | [4] | [5] | [6] | [7] | [8]

CC(C)N(C(=O)SCC(Cl)=CCl)C(C)C
not listed: [8] | [9] | [10]
inactive: all other assays above

CCOC(=O)C=Cc1ccccc1
inactive: [10]

C1CN(P2(N3CC3)=NP(N3CC3)(N3CC3)=NP(N3CC3)(N3CC3)=N2)CCO1 (stereo unspecified)
active: [4] 23 µM
not listed: [9] | [10]
inactive: all other assays above
